The source of these data is the supplement of paper PMC10338343.

± gives the standard deviation. The full ranking holds about 6,200 sequences; the median of “pre-steady-state target cleavage rate” is about 0.29, and the highest 2% start at about 2. The full list was thinned out, with the highest values kept by preference.

The subject of the experiment is MIWI (PIWIL1) piRISC loaded with piRNA #1 (30 nt). Description: pre-steady-state target cleavage rate (min^-1); MIWI and MILI are mouse PIWI proteins and EfPiwi is from a freshwater sponge; tags in brackets are library labels; higher = faster piRNA-guided slicing of the target. To be noted: guide: piRNA #1 5'p-UGAGGUAGUAGGUUGUAUAGUAUCCAGAGG; auxiliary factor: 500 nM mouse GTSF1. How it is done:
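Cleave-'n-Seq: a library of target RNAs (target site embedded in constant flanks, ACAGCATTCCGCGTTAGTGATATCCG... 5' flank; DNA-blocked outside the site) at 0.1 nM was incubated with 1 nM active mouse MILI or MIWI piRISC (synthetic 5'-monophosphorylated piRNA guide) with or without 500 nM mouse GTSF1 at 33 °C for 1 min to 16 h. Uncleaved targets were sequenced and normalised to non-target controls, and the pooled three trials were fitted to a burst-and-steady-state model to give the pre-steady-state cleavage rate (min^-1; k3 is constrained to at most 1e-4). Sequence is the target site only; target names encode pairing extent (gX:gY) and contiguous / 1-mismatch / 2-mismatch / bulge geometry. Fits with R² ≤ 0 are excluded.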
With CCUCACGAUACUAUACAACCUACUACCUCA, the “pre-steady-state target cleavage rate” value came to 2.1 ± 0.12.
For CCACUGGAUUCUAUACAACCUACUACCUCA, the “pre-steady-state target cleavage rate” value worked out at 2.08 ± 0.12.
GGAGACGAUACUAUAGAACCUACUACCUCA: the “pre-steady-state target cleavage rate” value stood at 1.14 ± 0.066.
As to CCUCUGGAUACUAUCCAACCUACUACCUCA, the “pre-steady-state target cleavage rate” value came out at 2.1 ± 0.14.
The value for GGUCUGGUACUAUACAACCUACUACCUCA was 1.73 ± 0.11; that for GCUCUGCAUACUUUACAACCUACUACCUCA was 1.68 ± 0.11.
As for CCUCUCGAUACUAUACAACCUUCUACCUCA, the “pre-steady-state target cleavage rate” value was 0.676 ± 0.035.
Consider GCUCUGGAUACUAUACAACCUACAUGCUCA, for which the “pre-steady-state target cleavage rate” value turned out to be 0.589 ± 0.072.
On to GGAGACCUAACUAUACAACGUACUAGCUCA, for which the “pre-steady-state target cleavage rate” value came to 0.024 ± 0.0084.
As to CCUCCGGAUACUAUACAACCUACUACCUCA, the “pre-steady-state target cleavage rate” value came to 2.08 ± 0.14.
For CCUCUGCUUACUAUACAACCUACUACCUCA, the “pre-steady-state target cleavage rate” value amounted to 2.19 ± 0.15.
Consider GCUCUGGAUACUAUACAACCUACUUACCUCA, for which the “pre-steady-state target cleavage rate” value is 2.1 ± 0.13.
With GCUCUGCGAUACUAUACAACCUACUACCUCA, the “pre-steady-state target cleavage rate” value is 2.02 ± 0.12.
For GGUCUGGAUACUAUAGAACCUACUACCACA, the “pre-steady-state target cleavage rate” value is 0.0228 ± 0.0058.
The value for CCAGUGGAUACUAUACAACCUACUACCUCA was 2.01 ± 0.11; that for GCUCAGGAUACUAUACAUCCUACUACCUCA was 1.85 ± 0.099; that for GGAGAGGAUACUAUACAACCUAGUACCUCA was 0.145 ± 0.031.
The result for GGAGUGCAUAGUAUACAACCUACUACCUCA reads 0.659 ± 0.04; that for GGAGACGAUACUAUACAACCUACAUCCUCA, 0.342 ± 0.029; that for GGAGACCUUACAAUAGAACCUACUACCUCA, 0.167 ± 0.022.
With CCACAGGAUACUAUACAACCUACUACCUCA, the “pre-steady-state target cleavage rate” value was 1.87 ± 0.13.
On to GGACUGGAUUCUAUACAACCUACUAGCUCA, for which the “pre-steady-state target cleavage rate” value was 0.118 ± 0.022.
For the sequence GGAGACGAAACUAUACAAGCUACUACCUCA, the “pre-steady-state target cleavage rate” value amounted to 0.872 ± 0.057.
The result for CCUCUGGAUACUAAACUACCUACUACCUCA reads 1.24 ± 0.098; that for CCUAUGGAUACUAUACAACCUACUACCUCA, 2.15 ± 0.12; that for CCUCAUGGAUACUAUACAACCUACUACCUCA, 2.31 ± 0.13.
Take CCUCAGGUUACUAUACAACCUACUACCUCA: the “pre-steady-state target cleavage rate” value was 2.5 ± 0.16.
The value for GGAGACCUAUCUAUACAACCUACUUCCUGA was 0.0338 ± 0.01.
With GCACUGGAUACUAUACAACCUACUACCUCA, the “pre-steady-state target cleavage rate” value was determined as 1.81 ± 0.093.
The result for GGAGACCUUACUAUUCAACCUAGUACCUCA reads 0.395 ± 0.04; that for GGAGACCAAACUAUACAACCUAGUACCUCA, 0.226 ± 0.033.
In the case of GCUCUGGAUACUAUACAACCUACUACCUACA, the “pre-steady-state target cleavage rate” value was determined as 1.87 ± 0.13.
Turning to CCUCUGGAUACAAUACAACCUACUACCUGA, the “pre-steady-state target cleavage rate” value is 0.657 ± 0.085.
In the case of GCUCUGGAUACUAUACAACCUACCUACCUCA, the “pre-steady-state target cleavage rate” value stood at 1.63 ± 0.091.
Turning to GGAGUGCAUACAAUACAACCUACUACCUCA, the “pre-steady-state target cleavage rate” value was 1.11 ± 0.092.
On to GGAGAGGAUACUAUACAACCUACUGACCUCA, for which the “pre-steady-state target cleavage rate” value was found to be 0.576 ± 0.034.
With GCUCUGAAUACUAUACAACCUACUACCUCA, the “pre-steady-state target cleavage rate” value came to 1.89 ± 0.12.
The value for GGUCAGGAAACUAUACAACCUACUACCUCA was 1.77 ± 0.12; that for CCUCUGGAUACUAUACAACCUACUCCUCA was 0.105 ± 0.022.
The result for CCACUGGAUACUAUACAACCUACUACCUCA reads 1.8 ± 0.11.
